Measured values taken from PubChem BioAssay (Tox21).
Unmarked numbers belong to inactive results. Activity calls are given as the source filed them. Calls come from the whole dose curve; as a rule, active = well fitted curve in the direction sought with a large enough effect in the repeat runs; inconclusive = weak or mixed curves; inactive = flat fitted curve, though single readings scatter.

Experiment: qHTS assay to test for compound auto fluorescence at 460 nm (blue) in HepG2 cell free culture (AID 720685)
Conditions: Cell-free culture medium, blue autofluorescence 405/460 nm; series mostly up to 91.3 µM
From the text: U.S. Tox21 Program National Center for Advancing Translational Sciences [NCATS] NIH Chemical Genomics Center [NCGC] U.S. Environmental Protection Agency [EPA] National Institutes of Environmental Health Sciences [NIEHS] National Toxicology Program [NTP] U.S. Food and Drug Administration [FDA] Tox21 Assay Overview: Compound auto fluorescence often interferes with screening of the compound library against various biological targets and signaling pathways. Some of these compounds may have fluorophoric properties. Such properties may interfere with the assay outputs resulting in false positives and/or negatives. To decrease such complications and ensure the compound activities are relevant in terms of biological response, the Tox21 10K compound library was screened for auto fluorescence. From the fluorophores used as reporter signals in our screening assays, the auto fluorescence equivalencies of compounds against three fluorophores have been evaluated: Triamterene, Fluorescein and Rose Bengal sodium for blue, green and red fluorescence, respectively. The fluorescence intensities were measured using Excitation/Emission wavelengths at 405/460nm, 485/535nm and 540/590nm for blue, green and red labels, respectively. This assay includes the blue fluorescence data.
Tox21 Assay Protocol Summary: 5 uL of culture medium (MEM containing 10% FBS) per well was dispensed into black wall/clear bottom 1536-well plates using a Multidrop Combi Dispenser (ThermoFisher Scientific, Waltham, MA). After 23 nL compound or DMSO vehicle was transferred into assay plate by a pintool work station (Kalypsys, San Diego, CA), fluorescence intensities in the assay plates were measured by an Envision (PerkinElmer, Shelton, CT) plate reader using three labels for measuring blue, green and red fluorescence at […] 460, 535 and 590nm respectively.
% is set by controls: 0 for no effect and ±100 for the full control effect.

| SMILES | outcome | fluorescence, % of fluorescent control |
| --- | --- | --- |
| COc1cc2c(cc1OC)C(C(C(=O)N(CCc1ccc(OC)c(OC)c1OC)CCc1ccc(OC)c(OC)c1OC)c1ccccc1)=NCC2 (stereo not given) | inactive |  |
| C/C=C/C=C/CO | inactive |  |
| O=C(CS)Nc1ccccc1 | inactive |  |
| O=C(Cl)c1cc(C(=O)Cl)cc(C(=O)Cl)c1 | inactive |  |
| CCOc1ccc(O)cc1 | inactive |  |
| COC(C)(C)CCO | inactive |  |
| CCCCCCCC#N | inactive |  |
| CCCCCCCCCOS(=O)(=O)O | inactive |  |
| CCCCC/C=C\C/C=C\CCCCCCCC(=O)NC(C)c1ccccc1 (stereo not given) | inactive |  |
| CCCCCCCCCCO[C@@H]1O[C@H](CO)[C@@H](O)[C@H](O)[C@H]1O | inactive |  |
| COc1ccc(C(=O)Nc2nc3ccccc3c(NCc3ccccc3)c2C#N)cc1 | inactive |  |
| C1CCCNCCC1 | inactive |  |
| Cc1ncc(CO)c(C=O)c1O | inactive |  |
| Nc1cccc(S(=O)(=O)c2cccc(N)c2)c1 | inactive |  |
| CCOC(=O)Cc1cccc2ccccc12 | inactive |  |
| O=C(O)C1(C(=O)Nc2ccc(Cl)cc2Cl)CC1 | inactive |  |
| CN(C)CCN(Cc1ccc(Cl)cc1)c1ccccn1 |  | 0.027% [at 18.6 µM] |
| CCN(CC)c1ccc2c(-c3ccccc3C(=O)O)c3ccc(=[N+](CC)CC)cc-3oc2c1 | inactive |  |
| COc1cc(C(=O)OCCCN2CCCN(CCCOC(=O)c3cc(OC)c(OC)c(OC)c3)CC2)cc(OC)c1OC | inactive |  |
| CNCCCCOc1ccccc1Cc1ccccc1 | inactive |  |

| SMILES | outcome | fluorescence, % of fluorescent control |
| --- | --- | --- |
| C=C1C(=C/C=C2\CCC[C@]3(C)[C@@H]([C@H](C)/C=C/[C@@H](O)C4CC4)CC[C@@H]23)C[C@@H](O)C[C@@H]1O | inactive |  |
| CCCCC(CC)COC(=O)COc1ccc(Cl)cc1Cl (stereo not given) | inactive |  |
| C=CC(=O)OCCOCCOCCOCCOC(=O)C=C | inactive |  |
| Nc1ccc(S(=O)(=O)Nc2ccccc2)cc1 | inactive |  |
| CC[N+]1(CC)CCC(=C(c2ccccc2)c2ccccc2)C1C (stereo not given) | inactive |  |
| CNCCCN1c2ccccc2CCc2ccccc21 |  | 0.0158% [at 18.6 µM] |
| C=CC(=O)OCCOc1ccccc1 | inactive |  |
| COc1cc2nc(N3CCN(C(=O)C4COc5ccccc5O4)CC3)nc(N)c2cc1OC (stereo not given) | inactive |  |
| COc1cc(Cl)ccc1Oc1ccc(Cl)cc1Cl | inactive |  |
| COc1cccc(N(C)C(=S)Oc2ccc3c(c2)CCCC3)n1 | inactive |  |
| CCCCCCc1ccc(-c2ccc(C#N)cc2)cc1 | inactive |  |
| CCCCOC(=O)CCCCCCCC(=O)OCCCC | inactive |  |
| Brc1c2ccccc2c(Br)c2ccccc12 |  | 0.581% [at 3.72 µM] |
| CC(C)=CCC/C(C)=C/CC/C(C)=C/CO | inactive |  |
| CCO[Si](CCCCl)(OCC)OCC | inactive |  |
| CCCOC(C(=O)OC1CCN(C)CC1)(c1ccccc1)c1ccccc1 | inactive |  |
| C#CCN(C)CCCOc1ccc(Cl)cc1Cl | inactive |  |
| CCOC(=O)C1=C[C@]2(CC)CCCN3CCc4c(n1c1ccccc41)[C@@H]32 | inactive |  |
| C=C(C)C(=O)OCCO | inactive |  |
| Nc1ccccc1S(=O)(=O)c1ccccc1 | inactive |  |
